This is an account of results in PubChem BioAssay AID463173 (ICCB-Longwood Screening Facility, Harvard Medical School, 2010).

About 4,300 (8.3%) of roughly 52,000 compounds were called active. The full list was thinned out, with actives kept by preference. A number with no mark means an inactive call. Rule as the data show it: active = survival mostly below about 52% (no sharp cut-off); inactive = mostly above about 56%.

The experiment relates to DeltatarO mutant. Briefly: S. aureus survival, RN4220 and DeltatarO strains – OD600, teichoic acid synthesis inhibitors, primary screen (AID 463173). As to conditions: S. aureus RN4220 wild type/DeltatarO growth, OD600, 18 h, stronger effect = lower value, screened at 18.75 µg/mL (by protocol).
Turning to `CCN1CCN(c2oc(-c3ccc(COc4ccccc4C)o3)nc2C#N)CC1`, the survival was 82%. With `O=c1[nH]c(SCc2ccc(Br)cc2)nc2c1CCCC2`, the survival is 52%. With `O=C(NC1CCCC1)c1ccc(CSc2nc3ccncc3n2Cc2ccc(F)cc2)cc1`, the survival was 68%. To `COc1ccc(C(=O)c2sc3nc(-c4ccc(C)cc4)cc(C(F)(F)F)c3c2N)cc1` belongs 134%; to `COc1cc(CNCCSc2nnnn2C)ccc1OCc1ccc(F)cc1`, 122%. On to `Fc1ccc([C@@H]2Nc3ccccc3[C@@H]3C=CC[C@@H]32)cc1`, for which the survival is 56%. As for `COc1cc(CN(C(=O)COc2ccc(F)cc2)c2ccccn2)cc(OC)c1OC`, the survival was 81%. As for `CCNC(=O)C1CCN(c2nc3ccccc3nc2C(F)(F)F)CC1`, the survival is 144%. Turning to `Cc1ccc2c(c1)-c1onc(C(=O)N3CCN(c4cc(Cl)ccc4C)CC3)c1CO2`, the survival is 57% (active). In the case of `COc1ccc(CCN=C(N)Nc2nc(C)cc(C)n2)cc1`, the survival was 39% (active). On to `CC(=O)Nc1ccc(NC(=O)CSc2nc3ccccc3nc2N2CCOCC2)cc1`, for which the survival was 83%. `CCCn1c(CCC(=O)Nc2cc(OC)cc(OC)c2)nc2cccnc21`: the survival was 78%. With `COC(=O)NCc1c(C)nn(-c2ccccc2)c1-n1cccc1`, the survival was 96%.

Consider `Cc1ccc(N2C(=O)N(CC(=O)C(C)(C)C)c3ccccc3S2(=O)=O)cc1C`, for which the survival is 91%. Take `CC(Oc1ccc(F)cc1)C(=O)NCC1(N(C)C)CCCCC1` (stereo unspecified): the survival was 83%. Then `CC(=O)Nc1ccc(NS(=O)(=O)c2cc(Br)cc3c2N(C(=O)C2CC2)CC3)cc1`, with 74%; and `CC1N=C2c3ccccc3N=C(SCC(=O)NCCc3ccc(Cl)cc3)N2C1=O` (stereo unspecified), with 80%. Regarding `CC(C)CC1CC(C)(C(=O)CSc2n[nH]c(-c3ccccc3)n2)OC1=O` (stereo unspecified), the survival was 80%. In the case of `CCCCNC(=O)Cn1c(=O)cc(C)c2c(C)nn(-c3ccc(CC)cc3)c21`, the survival is 55%.

For `CC1CCCN(CCCNC(=O)c2ccc3c(c2)N(Cc2ccc(Cl)cc2)C(=O)c2ccccc2S3(=O)=O)C1` (stereo unspecified), the survival was 145%. `CCOc1ccccc1N(CC)C(=O)Cn1ncc2c1-c1ccccc1OC2`: the survival was 62%. With `CCOC(=O)c1cc2c(ccn2C)n1Cc1ccc(OC(F)(F)F)cc1`, the survival was 96%.

Regarding `COc1cc(O)ccc1-c1nc2ccc(Br)cn2c1Nc1ccccc1C`, the survival was 46% (active). Then `COCCCNC(=O)c1ccc(Cn2c(=O)c3ccccc3n(Cc3ccc(Cl)cc3)c2=O)cc1`, with 89%.

In the case of `Cc1ccc(-n2ncc(C(=O)N3CCN(C4CCCCC4)CC3)c2C2CCN(C(=O)OC(C)(C)C)CC2)cc1`, the survival was 82%.

For `Cc1ccccc1-c1nc(CS(=O)(=O)CC(=O)Nc2c(C)cccc2C)c(C)o1`, the survival is 92%. To `CCN(c1cc(C)cc(C)c1)S(=O)(=O)c1nnc(NC(=O)c2ccccc2C)s1` belongs 49%; to `COc1ccc(C(=O)NCCn2cc(SCC(=O)Nc3ccc4c(c3)OCCO4)c3ccccc32)cc1`, 153%. Turning to `Cc1ccc(CNC(=O)C(C)n2c(=O)cc(-c3ccccc3)c3c(C)nn(C)c32)cc1` (stereo unspecified), the survival was 80%. In the case of `CCOc1cc2sc(N3CCC(C(=O)Nc4ccc(CC)cc4)CC3)nc2cc1Br`, the survival is 86%. On to `CC(C)NC(=O)CSc1nc2ccccc2[nH]1`, for which the survival is 60%. To `CN(C)c1ccc(C(CNC(=O)c2ccccc2)N2CCc3ccccc32)cc1` (stereo unspecified) belongs 115%; to `CC(=O)c1ccc(N2CCN(C(=O)c3ccc(Cn4c(=O)[nH]c5ccccc5c4=O)cc3)CC2)cc1`, 100%; to `Cc1ccc2nc(NC(=O)c3ccc(S(=O)(=O)N4CCC(C)CC4)cc3)sc2c1`, 93%.

As to `CCn1c(-c2ccc(S(=O)(=O)N3CCOCC3)cc2)csc1=Nc1ccc(C)c(Cl)c1`, the survival was 73%. For the compound `Cn1c(-c2ccccc2)cnc1NCc1ccccc1O`, the survival was 46% (active). Regarding `CCOc1nc(Nc2ccccc2)nc(OCC)n1`, the survival is 115%. For the compound `CCCN1c2cccc3cccc(c23)S1(=O)=O`, the survival is 101%. Then `CCOC(=O)c1ccccc1NC(=O)c1sc2nc3n(c(=O)c2c1C)CCCC3`, with 103%. In the case of `Cc1cccc(NC(=O)CCNS(=O)(=O)c2ccc3c(c2)CCCC(=O)N3)c1C`, the survival was 96%.

On to `C[C@H](NC(=O)OC(C)(C)C)c1nnc(SCc2ccc(Cl)cc2Cl)o1`, for which the survival is 54%.

Consider `COc1ccc(S(=O)(=O)N2CCN(C)CC2)c(Cl)c1Cl`, for which the survival is 75%. `O=C(Nc1ccc(S(=O)(=O)N(Cc2ccccc2)c2ccccc2)cc1)c1ccccc1F`: the survival is 58%.

`COc1ccc(CC(=O)Nc2cc(-c3nc4cccnc4s3)ccc2C)cc1`: the survival is 41% (active). To `C=CCn1c(=O)/c(=C2/Sc3ccccc3N2CC)s/c1=C1/C(=O)NN=C1C` belongs 89%. Turning to `CCOC(=O)c1c(S(=O)(=O)N2CCCC(C(=O)Nc3ccc(OCC)cc3)C2)c(C)n(C)c1C` (stereo unspecified), the survival is 99%.

Turning to `CCOC(=O)c1ccc(NC(=O)c2cn(-c3ccccc3)nc2-c2ccc(C)cc2)cc1`, the survival is 57%. For the compound `COC(=O)c1ccccc1NC(=O)c1ccc(COc2ccccc2Cl)o1`, the survival was 63%. Turning to `COc1ccc(CNC(=O)Cn2c(=O)c3cccn3c3ccccc32)cc1`, the survival was 47%. `O=C1OC(Nc2ccccn2)c2ccccc21` (stereo unspecified): the survival was 42%.

`Cc1ccc2c(c1)N(C(=O)N1CCC(C(=O)NCc3ccccc3C)CC1)CC(C)O2` (stereo unspecified): the survival is 74%. For `O=C(O)CCC(=O)N1CCN(Cc2ccc3c(c2)OCO3)CC1`, the survival was 75%. Regarding `COc1ccc(-n2c(SCC(=O)Nc3nnc(C)s3)nc3c([nH]c4ccccc43)c2=O)cc1`, the survival was 83%. Regarding `CCN(c1ccc(C)cc1C)S(=O)(=O)c1nnc(NC(=O)c2ccc(F)cc2)s1`, the survival was 14% (active). As to `Cc1ccc(NC(=O)CN2C(=O)CCc3cc(S(=O)(=O)N4CCOCC4)ccc32)cc1F`, the survival was 47% (active). For `COc1ccc(-n2nc(C(=O)NCc3ccc(F)cc3)c3c4ccccc4n(C)c3c2=O)cc1`, the survival is 88%. In the case of `Cc1cc(=O)n2nc(N3CCC(C(=O)Nc4ccc(Br)cc4F)CC3)sc2n1`, the survival is 94%. Take `Cc1ccc2c(=O)cc(C(=O)Nc3ccc(S(=O)(=O)N4CCCC(C)C4)cc3)oc2c1C` (stereo unspecified): the survival was 51% (active). Then `CCCCCn1c(=O)[nH]c2cc(C(=O)N3CCN(c4cccc(Cl)c4)CC3)ccc2c1=O`, with 71%. Then `CCOc1ccc(NS(=O)(=O)c2ccc(-c3cc(C)no3)s2)cc1`, with 87%; and `COc1cccc2sc(NC(=O)CS(=O)(=O)c3ccc(C)cc3)nc12`, with 101%; and `COc1ccc(CC(=O)Nc2sc3c(c2C(=O)Nc2ccccc2)CCCCC3)cc1`, with 68%.

As for `CC(=O)c1ccc(NC(=O)c2nc(-c3ccccc3)n(-c3ccc(Cl)cc3)n2)cc1`, the survival was 49% (active). Consider `C#CCSc1nc(-c2ccccc2)cc(-c2ccccc2)c1C#N`, for which the survival was 40% (active). For `CCc1ccc2oc(-c3cc(NC(=O)c4cccnc4)cc(C)c3O)nc2c1`, the survival was 65%. With `COc1ccc(NS(=O)(=O)c2ccc(N3CCCCS3(=O)=O)cc2)cc1Cl`, the survival is 71%. To `COC(=O)c1cc2oc(C)cc2n1Cc1cccc(Cl)c1` belongs -8% (active).

As to `COc1ccc(-c2ccc(CCC(=O)O)n2CC(=O)Nc2cccc(Cl)c2C)cc1`, the survival was 46%. As to `CC(C)C(c1nnnn1C(C)(C)C)N(Cc1cc2cc3c(cc2[nH]c1=O)OCCO3)C1CCCCC1` (stereo unspecified), the survival is 109%.

Take `Cc1cccc(OCC(=O)NC(Cc2c[nH]c3ccccc23)C(=O)O)c1C` (stereo unspecified): the survival was 48%.

As for `COc1ccc(OC)c(NC(=O)Cn2c(=O)n(Cc3nc(C)no3)c(=O)c3ccccc32)c1`, the survival was 90%. To `COCCCn1c(-c2ccc(S(=O)(=O)N3CCOCC3)cc2)csc1=Nc1ccccc1` belongs 52% (active).

For `O=C1CC(c2ccccc2)Cc2[nH]c(=O)c(C(=O)Nc3cccc(Cl)c3)cc21` (stereo unspecified), the survival was 8% (active). For `COc1ccccc1/C=C/c1nc(C#N)c(NCC(C)C)o1`, the survival is 47% (active). For the compound `COCCn1c(SCC(=O)c2c(C)[nH]c3ccccc23)nc2cc(C(=O)NC(C)C)ccc2c1=O`, the survival is 68%. In the case of `CCCCNC(=O)Cn1ncc2c(C)n(Cc3cccc(Cl)c3)c(C)c2c1=O`, the survival was 93%. On to `Clc1ccccc1Cn1c(-c2cccs2)nc2ccccc21`, for which the survival was 11% (active). To `CCOC(=O)c1c(NC(C)=O)sc2c(NC(C)=O)cccc12` belongs 69%. For the compound `CC(C)c1cnc2c(c1SCC(=O)NCc1ccccc1)c(=O)n(C)c(=O)n2C`, the survival was 77%. Consider `CCc1ccc(CNC(=O)c2c(C)oc3ncnc(N4CCOCC4)c23)cc1`, for which the survival was 128%.

For the compound `O=C(Nc1ccc2oc(-c3cccnc3)nc2c1)c1cccc(Br)c1`, the survival was 62%.

Consider `COc1cc(C(=O)Nc2sc3c(c2C(N)=O)CCC(C)C3)cc(OC)c1OC` (stereo unspecified), for which the survival was 53%. To `CCOC(=O)c1oc2c(c1C)/C(=N/OC(=O)c1ccccc1Cl)CCC2` belongs 69%; to `COc1ccc(CNC(=O)c2ccc(NC(=O)N3CCSc4ncccc43)cc2)c(OC)c1`, 81%. As for `COc1ccc(CC(=O)Nc2sc3c(c2C(=O)Nc2cccc(C)c2)CCCCC3)cc1`, the survival is 43% (active). To `COc1cc2ccccc2cc1C(=O)Nc1ccc2oc(-c3ccccc3)nc2c1` belongs 8% (active). For the compound `O=C(CN1C(=O)COc2ccc(S(=O)(=O)N3CCCCC3)cc21)NCCc1ccc(Cl)cc1`, the survival was 73%. Turning to `Cc1cc(C)cc(-n2c(SCC(=O)N3CCCCC3)nc3c([nH]c4ccccc43)c2=O)c1`, the survival was 88%.

As to `Cc1ccc2ccc(C(Nc3ccccn3)c3ccccc3)c(O)c2n1` (stereo unspecified), the survival was 39% (active).

Regarding `Cc1ccc2nc(-c3ccc(C)c(NC(=O)CSc4ccc(Cl)cc4)c3)oc2c1`, the survival was 85%.

On to `CC(C)c1cc(C(=O)NC(C)c2ccccc2)no1` (stereo unspecified), for which the survival was 50%.
